Results from ChEMBL document CHEMBL2218924, “A broad activity screen in support of a chemogenomic map for kinase signalling research and drug discovery” (Biochem J, 2013).

How the values were obtained:
[1] = molecular target: Tyrosine-protein kinase Fes/Fps (Homo sapiens) (UniProt P07332); conditions: at 1 µM
[2] = molecular target: Tyrosine-protein kinase Fes/Fps (Homo sapiens) (UniProt P07332); conditions: at 10 µM
[3] = molecular target: Tyrosine-protein kinase Fgr (Homo sapiens) (UniProt P09769); conditions: at 1 µM
Chain of Tyrosine-protein kinase Fgr (Homo sapiens) (P09769 2-529 limits assumed): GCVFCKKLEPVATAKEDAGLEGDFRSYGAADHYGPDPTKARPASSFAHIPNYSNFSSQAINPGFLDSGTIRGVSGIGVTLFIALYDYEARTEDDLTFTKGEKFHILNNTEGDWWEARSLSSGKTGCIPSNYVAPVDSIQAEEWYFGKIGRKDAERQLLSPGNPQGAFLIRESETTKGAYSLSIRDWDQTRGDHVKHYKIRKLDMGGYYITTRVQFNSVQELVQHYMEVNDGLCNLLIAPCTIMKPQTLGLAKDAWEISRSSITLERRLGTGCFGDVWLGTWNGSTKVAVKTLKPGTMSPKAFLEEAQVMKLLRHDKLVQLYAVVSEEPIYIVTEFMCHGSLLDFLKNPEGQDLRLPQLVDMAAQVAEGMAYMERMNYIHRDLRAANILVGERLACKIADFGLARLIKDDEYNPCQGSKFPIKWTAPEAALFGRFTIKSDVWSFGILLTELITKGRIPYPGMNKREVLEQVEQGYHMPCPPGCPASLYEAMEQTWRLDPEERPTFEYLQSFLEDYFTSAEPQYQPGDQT

[4] = molecular target: Tyrosine-protein kinase Fgr (Homo sapiens) (UniProt P09769); conditions: at 10 µM
[5] = molecular target: Vascular endothelial growth factor receptor 1 (Homo sapiens) (UniProt P17948); conditions: at 10 µM
[6] = molecular target: Receptor-type tyrosine-protein kinase FLT3 (Homo sapiens) (UniProt P36888); conditions: at 1 µM
Chain of Receptor-type tyrosine-protein kinase FLT3 (Homo sapiens) (P36888 whole entry): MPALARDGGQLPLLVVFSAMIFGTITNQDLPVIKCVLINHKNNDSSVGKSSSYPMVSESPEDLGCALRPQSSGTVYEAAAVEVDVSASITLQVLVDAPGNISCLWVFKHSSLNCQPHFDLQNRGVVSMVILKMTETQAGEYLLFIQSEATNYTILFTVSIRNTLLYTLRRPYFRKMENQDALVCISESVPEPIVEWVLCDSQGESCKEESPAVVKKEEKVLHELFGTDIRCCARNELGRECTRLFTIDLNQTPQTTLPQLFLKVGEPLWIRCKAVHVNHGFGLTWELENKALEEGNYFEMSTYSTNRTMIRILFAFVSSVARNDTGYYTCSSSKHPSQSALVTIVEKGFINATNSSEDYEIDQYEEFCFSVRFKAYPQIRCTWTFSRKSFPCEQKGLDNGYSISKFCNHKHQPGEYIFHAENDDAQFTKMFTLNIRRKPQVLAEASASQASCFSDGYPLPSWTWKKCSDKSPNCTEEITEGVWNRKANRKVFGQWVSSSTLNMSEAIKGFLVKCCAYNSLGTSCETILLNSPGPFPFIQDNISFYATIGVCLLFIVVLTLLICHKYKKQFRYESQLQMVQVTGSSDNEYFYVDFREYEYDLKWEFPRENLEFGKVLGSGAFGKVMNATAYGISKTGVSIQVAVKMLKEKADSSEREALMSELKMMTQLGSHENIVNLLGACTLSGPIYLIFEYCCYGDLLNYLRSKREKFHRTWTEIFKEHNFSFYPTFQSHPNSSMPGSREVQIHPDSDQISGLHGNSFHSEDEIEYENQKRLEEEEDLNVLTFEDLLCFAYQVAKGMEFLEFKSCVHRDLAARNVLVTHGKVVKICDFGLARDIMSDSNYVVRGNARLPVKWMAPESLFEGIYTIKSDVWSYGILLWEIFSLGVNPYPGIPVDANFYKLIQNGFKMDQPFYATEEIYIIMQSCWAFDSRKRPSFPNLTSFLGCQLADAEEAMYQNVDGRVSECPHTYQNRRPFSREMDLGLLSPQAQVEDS

[7] = molecular target: Receptor-type tyrosine-protein kinase FLT3 (Homo sapiens) (UniProt P36888); conditions: at 10 µM
[8] = molecular target: Vascular endothelial growth factor receptor 3 (Homo sapiens) (UniProt P35916); conditions: at 1 µM
Chain of Vascular endothelial growth factor receptor 3 (Homo sapiens) (P35916 whole entry): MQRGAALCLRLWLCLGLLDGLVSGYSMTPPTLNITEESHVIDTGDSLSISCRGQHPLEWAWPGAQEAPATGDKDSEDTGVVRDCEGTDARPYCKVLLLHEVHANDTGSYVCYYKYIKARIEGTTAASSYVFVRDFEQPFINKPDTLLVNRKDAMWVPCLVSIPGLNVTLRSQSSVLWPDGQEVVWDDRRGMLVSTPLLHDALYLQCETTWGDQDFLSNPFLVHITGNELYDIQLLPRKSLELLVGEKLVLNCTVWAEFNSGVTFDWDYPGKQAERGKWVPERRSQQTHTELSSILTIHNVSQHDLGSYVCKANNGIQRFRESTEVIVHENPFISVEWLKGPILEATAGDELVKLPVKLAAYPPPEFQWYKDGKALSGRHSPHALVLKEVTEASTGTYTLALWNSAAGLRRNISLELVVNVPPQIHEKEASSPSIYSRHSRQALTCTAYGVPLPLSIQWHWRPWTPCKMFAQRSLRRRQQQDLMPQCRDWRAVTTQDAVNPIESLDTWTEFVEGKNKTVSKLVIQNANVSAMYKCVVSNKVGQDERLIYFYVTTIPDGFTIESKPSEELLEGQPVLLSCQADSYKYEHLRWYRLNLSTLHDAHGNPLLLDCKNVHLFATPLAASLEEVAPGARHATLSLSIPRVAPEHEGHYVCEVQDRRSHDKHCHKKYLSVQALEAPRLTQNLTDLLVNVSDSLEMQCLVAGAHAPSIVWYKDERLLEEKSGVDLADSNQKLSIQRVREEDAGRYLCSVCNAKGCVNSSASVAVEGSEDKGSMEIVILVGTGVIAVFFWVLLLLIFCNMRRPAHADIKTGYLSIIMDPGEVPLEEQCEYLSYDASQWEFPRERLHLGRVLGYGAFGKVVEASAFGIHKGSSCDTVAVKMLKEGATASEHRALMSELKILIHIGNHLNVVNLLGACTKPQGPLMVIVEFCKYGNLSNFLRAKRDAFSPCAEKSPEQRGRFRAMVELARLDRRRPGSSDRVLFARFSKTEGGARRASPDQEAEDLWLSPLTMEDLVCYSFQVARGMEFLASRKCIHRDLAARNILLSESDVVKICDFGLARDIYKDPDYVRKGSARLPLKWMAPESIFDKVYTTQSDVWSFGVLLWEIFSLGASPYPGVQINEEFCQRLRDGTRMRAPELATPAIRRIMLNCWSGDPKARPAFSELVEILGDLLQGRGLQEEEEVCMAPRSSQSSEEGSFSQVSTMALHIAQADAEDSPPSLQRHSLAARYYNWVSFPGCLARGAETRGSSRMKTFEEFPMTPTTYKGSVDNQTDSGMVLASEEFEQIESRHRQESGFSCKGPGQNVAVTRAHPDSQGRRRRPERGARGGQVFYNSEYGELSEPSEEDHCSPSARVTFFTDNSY

[9] = molecular target: Vascular endothelial growth factor receptor 3 (Homo sapiens) (UniProt P35916); conditions: at 10 µM
[10] = molecular target: Macrophage colony-stimulating factor 1 receptor (Homo sapiens) (UniProt P07333); conditions: at 10 µM
Chain of Macrophage colony-stimulating factor 1 receptor (Homo sapiens) (P07333 whole entry): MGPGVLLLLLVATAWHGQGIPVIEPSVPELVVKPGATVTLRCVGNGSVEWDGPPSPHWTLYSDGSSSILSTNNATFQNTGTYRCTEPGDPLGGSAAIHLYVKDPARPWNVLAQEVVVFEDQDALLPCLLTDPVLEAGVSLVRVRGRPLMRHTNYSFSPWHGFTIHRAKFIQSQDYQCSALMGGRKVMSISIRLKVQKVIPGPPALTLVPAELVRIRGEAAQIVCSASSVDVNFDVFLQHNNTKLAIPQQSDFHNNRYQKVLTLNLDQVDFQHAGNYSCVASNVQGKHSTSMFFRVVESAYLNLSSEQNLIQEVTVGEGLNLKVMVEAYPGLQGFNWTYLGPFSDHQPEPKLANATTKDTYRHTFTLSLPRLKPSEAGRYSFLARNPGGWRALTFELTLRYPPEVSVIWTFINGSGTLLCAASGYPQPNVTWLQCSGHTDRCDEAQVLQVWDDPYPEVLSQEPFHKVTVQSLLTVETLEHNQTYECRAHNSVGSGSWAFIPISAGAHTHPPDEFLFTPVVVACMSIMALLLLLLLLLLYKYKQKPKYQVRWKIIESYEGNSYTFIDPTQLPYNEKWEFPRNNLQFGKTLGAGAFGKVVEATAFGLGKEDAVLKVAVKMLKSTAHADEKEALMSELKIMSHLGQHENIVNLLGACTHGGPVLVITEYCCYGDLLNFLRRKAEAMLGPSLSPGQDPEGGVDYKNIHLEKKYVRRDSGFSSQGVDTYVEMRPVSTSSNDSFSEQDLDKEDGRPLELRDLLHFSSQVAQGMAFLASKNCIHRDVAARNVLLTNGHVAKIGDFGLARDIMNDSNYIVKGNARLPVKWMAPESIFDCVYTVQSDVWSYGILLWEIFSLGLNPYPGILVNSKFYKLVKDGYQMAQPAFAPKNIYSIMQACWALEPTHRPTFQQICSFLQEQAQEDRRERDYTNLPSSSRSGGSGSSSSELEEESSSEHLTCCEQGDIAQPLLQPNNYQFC

[11] = molecular target: Tyrosine-protein kinase Fyn (Homo sapiens) (UniProt P06241); conditions: at 1 µM
[12] = molecular target: Tyrosine-protein kinase Fyn (Homo sapiens) (UniProt P06241); conditions: at 10 µM
[13] = molecular target: T1, Mitogen-activated protein kinase kinase kinase kinase 2 (Homo sapiens) (UniProt Q12851); conditions: at 1 µM
T1 sequence (whole entry): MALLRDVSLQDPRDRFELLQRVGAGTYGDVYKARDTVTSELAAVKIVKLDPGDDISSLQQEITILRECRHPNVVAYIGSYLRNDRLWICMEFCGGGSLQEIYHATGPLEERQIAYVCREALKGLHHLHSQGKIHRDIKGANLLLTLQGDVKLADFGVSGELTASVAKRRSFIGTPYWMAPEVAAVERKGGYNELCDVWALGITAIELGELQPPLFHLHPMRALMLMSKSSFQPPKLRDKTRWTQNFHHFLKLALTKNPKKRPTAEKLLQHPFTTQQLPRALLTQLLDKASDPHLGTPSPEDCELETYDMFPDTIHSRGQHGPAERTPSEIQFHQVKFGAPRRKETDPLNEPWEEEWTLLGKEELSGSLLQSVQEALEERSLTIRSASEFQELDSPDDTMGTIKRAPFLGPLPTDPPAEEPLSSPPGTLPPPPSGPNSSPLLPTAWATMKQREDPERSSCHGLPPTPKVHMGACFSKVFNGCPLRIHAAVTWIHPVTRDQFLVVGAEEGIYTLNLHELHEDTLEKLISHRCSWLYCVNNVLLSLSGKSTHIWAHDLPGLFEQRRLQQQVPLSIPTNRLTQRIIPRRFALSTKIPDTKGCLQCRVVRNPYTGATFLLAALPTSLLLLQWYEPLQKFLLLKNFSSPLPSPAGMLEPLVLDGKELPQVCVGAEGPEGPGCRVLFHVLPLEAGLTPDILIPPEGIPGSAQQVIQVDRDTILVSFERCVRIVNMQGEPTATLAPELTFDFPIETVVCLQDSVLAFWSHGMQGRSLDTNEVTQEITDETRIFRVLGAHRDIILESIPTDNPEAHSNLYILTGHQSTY

[14] = molecular target: T1, Mitogen-activated protein kinase kinase kinase kinase 2 (Homo sapiens); conditions: at 10 µM
[15] = molecular target: G protein-coupled receptor kinase 5 (Homo sapiens) (UniProt P34947); conditions: at 10 µM
[16] = molecular target: Tyrosine-protein kinase Fer (Homo sapiens) (UniProt P16591); conditions: at 10 µM
[17] = molecular target: Vascular endothelial growth factor receptor 1 (Homo sapiens) (UniProt P17948); conditions: at 1 µM
[18] = molecular target: Macrophage colony-stimulating factor 1 receptor (Homo sapiens) (UniProt P07333); conditions: at 1 µM
[19] = molecular target: T2, Rhodopsin kinase GRK7 (Homo sapiens) (UniProt Q8WTQ7); conditions: at 1 µM
T2 sequence (whole entry): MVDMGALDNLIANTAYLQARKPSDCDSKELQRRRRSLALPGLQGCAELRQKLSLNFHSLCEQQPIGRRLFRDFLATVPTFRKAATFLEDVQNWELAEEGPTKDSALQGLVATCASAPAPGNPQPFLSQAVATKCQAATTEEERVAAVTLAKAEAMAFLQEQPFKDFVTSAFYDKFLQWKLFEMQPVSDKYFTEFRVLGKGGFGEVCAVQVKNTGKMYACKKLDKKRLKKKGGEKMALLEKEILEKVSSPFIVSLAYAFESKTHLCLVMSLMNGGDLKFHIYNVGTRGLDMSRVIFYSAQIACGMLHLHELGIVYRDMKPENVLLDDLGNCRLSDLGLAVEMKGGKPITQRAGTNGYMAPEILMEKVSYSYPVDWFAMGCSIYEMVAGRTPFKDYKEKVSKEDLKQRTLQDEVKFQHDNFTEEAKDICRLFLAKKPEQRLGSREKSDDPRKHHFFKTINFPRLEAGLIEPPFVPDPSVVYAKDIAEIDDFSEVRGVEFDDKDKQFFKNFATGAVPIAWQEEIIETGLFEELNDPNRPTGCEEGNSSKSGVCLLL

[20] = molecular target: G protein-coupled receptor kinase 6 (Homo sapiens) (UniProt P43250); conditions: at 10 µM

Chain of Tyrosine-protein kinase Fes/Fps (Homo sapiens) (P07332 whole entry): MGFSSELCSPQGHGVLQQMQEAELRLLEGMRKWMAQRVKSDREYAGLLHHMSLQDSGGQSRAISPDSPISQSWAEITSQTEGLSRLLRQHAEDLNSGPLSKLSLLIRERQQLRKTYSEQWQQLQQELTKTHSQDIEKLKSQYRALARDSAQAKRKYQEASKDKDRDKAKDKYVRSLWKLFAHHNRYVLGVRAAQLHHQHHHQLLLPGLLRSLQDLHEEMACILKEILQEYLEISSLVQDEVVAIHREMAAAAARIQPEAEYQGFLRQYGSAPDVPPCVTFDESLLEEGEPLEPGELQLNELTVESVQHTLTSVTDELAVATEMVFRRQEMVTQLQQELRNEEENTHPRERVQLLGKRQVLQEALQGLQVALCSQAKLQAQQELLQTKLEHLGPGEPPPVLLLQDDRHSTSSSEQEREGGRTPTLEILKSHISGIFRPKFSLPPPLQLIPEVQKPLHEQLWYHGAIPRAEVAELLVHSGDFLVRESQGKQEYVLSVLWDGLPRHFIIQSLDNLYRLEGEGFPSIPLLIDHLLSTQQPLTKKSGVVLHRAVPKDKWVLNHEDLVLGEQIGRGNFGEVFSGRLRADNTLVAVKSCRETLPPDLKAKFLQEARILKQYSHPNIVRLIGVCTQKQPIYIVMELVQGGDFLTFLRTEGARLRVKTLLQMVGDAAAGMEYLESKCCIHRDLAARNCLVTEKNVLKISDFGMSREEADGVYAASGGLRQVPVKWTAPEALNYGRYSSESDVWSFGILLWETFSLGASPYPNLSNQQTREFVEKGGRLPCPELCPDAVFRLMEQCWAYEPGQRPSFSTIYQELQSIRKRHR

Row | SMILES | residual activity [1] | residual activity [2] | residual activity [3] | residual activity [4] | residual activity [5] | residual activity [6] | residual activity [7] | residual activity [8] | residual activity [9] | residual activity [10] | residual activity [11] | residual activity [12] | residual activity [13] | residual activity [14] | residual activity [15] | residual activity [16] | residual activity [17] | residual activity [18] | residual activity [19] | residual activity [20]
1 | CSc1nc(-c2ccc(F)cc2)c(-c2ccnc(NC(C)c3ccccc3)c2)[nH]1 (configuration not stated) | 102% | 87% | 84% | 71% | 80% | 86% | 83% | 97% | 64% | 41% | 87% | 69% | 75% | 56% | 91% |  |  |  |  | 
2 | Nc1nccc(-c2c(-c3ccc(F)cc3)ncn2C2CCNCC2)n1 |  |  |  | 25% |  |  |  | 69% | 10% |  |  |  | 82% | 61% |  |  |  |  |  | 
3 | CN([C@@H](Cc1ccc(OS(=O)(=O)c2cccc3cnccc23)cc1)C(=O)N1CCN(c2ccccc2)CC1)S(=O)(=O)c1cccc2cnccc12 |  |  |  |  |  |  | 76% |  |  |  |  |  |  |  |  |  |  |  |  | 
4 | Cn1c2ccccc2c2c3c(c4c5ccccc5n(CCC#N)c4c21)CNC3=O |  |  | 41% | 47% | 4% | 0% | 0% | 2% | 3% | 5% | 47% | 58% | 2% | 1% | 75% | 4% | 4% | 14% | 16% | 
5 | N#C/C(=C\c1ccc(O)c(O)c1)C(=O)NCc1ccccc1 | 124% | 76% |  | 82% |  |  |  |  |  | 81% |  | 80% |  | 85% |  |  |  | 67% |  | 
6 | CCOc1nc(NC(=O)Cc2cc(OC)ccc2OC)cc(N)c1C#N |  |  |  |  |  |  |  |  | 64% | 53% |  |  |  | 72% |  |  |  |  |  | 
7 | COc1ccc(CNC(=O)Nc2ncc([N+](=O)[O-])s2)cc1 |  |  | 31% | 28% | 49% |  |  | 59% | 17% | 58% | 105% |  |  |  |  |  | 74% | 77% |  | 
8 | O=C(Nc1nc2ccccc2n1CCN1CCOCC1)c1cccc([N+](=O)[O-])c1 | 101% | 74% | 102% |  |  | 38% | 29% | 36% | 40% | 5% |  |  | 70% | 67% | 85% |  |  | 8% |  | 
9 | COc1ccc(COc2ccc(Cc3cnc(N)nc3N)cc2OC)cc1 |  |  |  |  |  |  |  |  | 115% |  |  |  |  | 63% |  |  |  |  |  | 
10 | NC(=O)c1ccc(-c2nc(-c3ccc4c(c3)OCCO4)c(-c3ccccn3)[nH]2)cc1 |  |  |  |  | 70% | 64% | 51% | 79% | 46% | 64% | 81% | 83% |  | 94% |  |  | 82% | 74% |  | 88%
11 | O=C(Nc1ccc(Cl)cc1)c1ccccc1NCc1ccncc1 |  |  |  |  | 2% |  | 65% | 0% | 0% | 0% | 102% | 70% |  | 58% |  | 101% | 0% | 1% |  | 
12 | O=C1Cc2c([nH]c3ccc(Br)cc23)-c2ccccc2N1 | 63% | 38% |  |  | 39% | 65% | 34% | 56% | 22% | 23% | 31% | 11% | 6% | -1% | 96% |  | 77% | 49% |  | 
13 | O=C1NC(=O)C(c2cn(CCCn3ccnc3)c3ccccc23)=C1Nc1ccccc1 |  |  |  | 59% | 11% | 14% | 0% | 58% | 9% | 40% |  |  | 54% | 13% | 30% | 52% | 51% | 66% | 75% | 59%
14 | COc1cc2nccc(Oc3ccc(NC(=O)Nc4cc(C)on4)c(Cl)c3)c2cc1OC | 78% | 46% | 8% | 4% |  |  |  | -1% | -1% | 0% | 5% | 1% | 47% | 17% | 104% |  |  | 0% | 105% | 
15 | O=c1cc(N2CCOCC2)oc2c(-c3ccccc3)cccc12 |  |  |  |  |  |  |  |  | 72% | 62% |  |  |  | 70% |  |  |  | 66% |  | 77%
16 | Nc1ncnc2c1cnn2-c1ccccc1 |  |  |  | 85% | 88% | 95% | 55% | 99% | 82% | 67% | 79% | 58% | 100% |  |  |  | 96% |  |  | 93%
17 | Nc1nc(Nc2ccc(S(N)(=O)=O)cc2)nn1C(=O)c1c(F)cccc1F |  |  | 63% | 20% | 2% |  | 5% | 1% | 0% | 7% | 51% | 10% | 33% | 6% | 24% | 55% | 18% | 30% | 55% | 
18 | NC(=O)c1cccc(-c2cc(Nc3ccc(OC(F)(F)F)cc3)ncn2)c1 | 125% | 99% |  |  |  | 97% | 93% | 90% | 81% | 73% |  | 78% |  | 88% |  |  |  | 74% |  | 100%
19 | CCN1/C(=C/C(C)=O)Sc2ccc(OC)cc21 |  |  |  | 73% | 81% | 64% | 39% |  | 65% | 66% | 80% |  | 74% | 55% |  |  |  | 81% |  | 79%
20 | Fc1ccc(-c2nc3n(c2-c2ccncc2)CCS3)cc1 |  |  |  | 97% |  | 98% | 82% | 89% | 43% | 84% | 92% | 83% |  | 83% |  |  |  | 90% |  | 
21 | c1ccc(-c2cnc(Nc3ccc(OCCN4CCCC4)cc3)s2)cc1 | 123% | 59% | 63% | 11% | 0% | 4% | 0% | 2% | 1% | 1% | 55% | 13% | 100% | 39% | 105% |  | 4% | 1% | 105% | 
22 | O=C1Nc2ccc(Cl)cc2/C1=C/c1cc(Cl)c(O)c(Cl)c1 |  |  | 96% | 42% | 1% | 21% | 1% | 3% | 1% | 1% | 67% | 25% | 46% | 14% |  |  | 55% | 7% | 91% | 82%
